Shown are actives, neighbours in structure and some others; about 6.7% of the full set was active somewhere.
PINK1 expr mod: changes PINK1 expression; PINK1 immunofluorescence, high-content cytometry, 24 h; AID 624263; Potency, µM (highest dose often 76.6 µM), for the others: at the highest dose activation (PINK1 increase), usual class: activators; 410,000 compounds, 0.2% hits; active = well fitted activation curve with a large enough effect; inconclusive = small, poorly fitted or top-dose-only effect; cell line not stated here; also: % of control where 0% means no effect; nearly all actives have a fitted effect of over 65% in size
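Decision-based qHTS: stable cells, 24 h exposure to five compound concentrations, CCCP as control. Fixed cells stained for PINK1 plus nuclear, mitochondrial and cell markers, cytometer read.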
MCF10A rereplic: inducers of DNA re-replication in MCF 10A breast cells | 350,000 compounds, 2.9% hits | Potency, µM (highest dose often 46.1 µM), inactives show at the highest dose activity, positive = re-replication, most hits filed as activators | MCF 10A DNA re-replication, Hoechst nuclear intensity, 48 h; also: % of control where 0% means no effect; nearly all actives have a fitted effect of over 50% in size
KB-V1 MDR tox: KB-V1 MDR subline cytotoxicity | KB-V1 MDR cells viability, CellTiter-Glo, 72 h | Potency, µM (series often up to 46.1 µM), most hits filed as cytotoxic | 400,000 compounds, 3.4% hits | AID 1347076; also: % is scaled to controls: 0 for no effect and ±100 for the full control effect; nearly all actives have a fitted effect of over 60% in size
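Cytotoxicity via CellTiter-Glo luminescence after 72 h compound exposure at 37 degrees C. Cells: drug-selected KB-V1 line, DMEM phenol-red free plus 10% FBS. Compounds tested at multiple concentrations; normalized data fitted to concentration-effect curves.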
KB-3-1 tox: kills parental KB-3-1 adenocarcinoma cells; KB-3-1 viability, CellTiter-Glo ATP luminescence, 72 h; Potency, µM (doses to about 46.1 µM), most hits filed as cytotoxic; 400,000 compounds, 1.4% hits; also: % is scaled to controls: 0 for no effect and ±100 for the full control effect; nearly all actives have a fitted effect of over 60% in size
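Luminescent ATP read-out (CellTiter-Glo) measures survival of drug-naive KB-3-1 cells after 72 h compound exposure at 37 °C. Titration series was screened from lowest to highest concentration, with DMSO vehicle plates as background controls.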
SW480 rereplic: induces DNA re-replication in SW480 colon adenocarcinoma cells; SW480 DNA re-replication, Hoechst DNA content imaging, 48 h; Potency, µM (top dose mostly 46.1 µM), without a hit: top-dose re-replication activation, most hits filed as activators; 340,000 compounds, 1.8% hits; also: % of control where 0% means no effect; nearly all actives have a fitted effect of over 55% in size
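DNA re-replication was detected as more nuclei of elevated Hoechst intensity after 48 hr exposure to compound (23 nL pinned per well of 250 cells).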
* hit, by the source's call; i = inactive; ? = inconclusive; · = no result given; [ ] = another dose, or the depositor's remark. Unless noted, calls follow the shape of the dose curve; as a rule, active = well fitted curve in the direction sought with a large enough effect; inconclusive = small, poorly fitted or top-dose-only effect, or another doubt; inactive = no such curve, though single readings can be large; an effect the other way counts as inactive or inconclusive. Potency is read from the fitted curve at half-maximal effect.

SMILES	PINK1 expr mod	MCF10A rereplic	KB-V1 MDR tox	KB-3-1 tox	SW480 rereplic
COc1ccccc1NC(=O)CSc1nc(O)cc(=O)n1-c1ccccc1OC	13%[38.3 µM]	15µM*	i	i	11%
O=C1C(=Cc2cn(-c3ccccc3)nc2-c2ccc(OCc3ccc(Cl)cc3)cc2)SC(=S)N1CCS(=O)(=O)O	3%	·	?	8.2µM*	·
O=C(NNC(=O)C(c1ccccc1)c1ccccc1)c1ccccn1	-1%	?	?	?	4.1µM*
CSc1ccc(OC2(C)CCN(Cc3ccc(C(C)C)cc3)C2)cc1 (stereo not drawn)	?	·	i	i	·
Cc1ccc(NC(=O)c2ccccc2OCc2c(C)noc2C)cc1S(=O)(=O)N(C)C	0%	-1%	2.3µM*	i	1%
CC(=O)Nc1ccc(-c2ccnc3c2CC(C)(C(=O)NCc2ccc(F)c(F)c2)O3)cc1 (stereo not drawn)	8%	·	i	8.2µM*	·
COc1ccc(S(=O)(=O)N2CCCC(C(=O)Nc3cccnc3)C2)cc1Cl (stereo not drawn)	-2%	?	?	16µM*	-2%[9.22 µM]
Cc1ccc(C)c(-n2cc(CNCCCn3cccn3)c(-c3ccccc3)n2)c1	3%	?	i	i	16µM*
COc1ccc(S(=O)(=O)Nc2ccc(Cl)cn2)c(C)c1C	10%[38.3 µM]	-2%	23µM*	i	-2%
COc1ccc(C)cc1NC(=O)CN1C(=O)c2cccc3cccc1c23	21%	15µM*	i	i	?
C[C@H](CO)N1C[C@H](C)[C@H](CN(C)C(=O)c2ccccc2F)Oc2ncc(Br)cc2C1=O	0%	·	?	i	·
O=C(OCC(=O)N1CCc2ccccc2C1)c1ccc(O)cc1	0%	0%	i	i	3%
Cc1ccc(Cl)cc1NC(=O)C1CCCN1S(=O)(=O)c1ccc(-c2ccc(=O)[nH]n2)s1 (stereo not drawn)	-1%	?	i	?	4µM*
COc1ccc(C)cc1S(=O)(=O)N1CCN(C/C=C/c2ccccc2)CC1	-1%	0%	18µM*	i	-3%
CCSc1nnc(NC(=O)c2ccc(C)o2)s1	-3%	2%	18µM*	i	-2%
O=C1N/C(=N\N=C\c2cccs2)SC1Cc1cccc(Cl)c1Cl (stereo not drawn)	10%	1.5µM*	?	5.2µM*	7.3µM*
CCn1c2ccccc2c2cc(NC(=O)c3ccc(=O)oc3)ccc21	2%	16µM*	i	i	?
Cc1ccc(C)c(OCCn2cc(/C=C(/C#N)C(=O)NCC3CCCO3)c3ccccc32)c1 (stereo not drawn)	3%	?	15µM*	i	25%
CC1CCCCC1NC(=O)c1cc(Cl)nc2ccccc12 (stereo not drawn)	11%	·	i	i	·
CCCCOc1ccc(Br)cc1CSC(=N)N	2%	?	8.2µM*	23µM*	?
COc1ccc2c(c1)CC(C(=O)NCc1ccc(F)cc1)CO2 (stereo not drawn)	-1%	·	i	i	·
CC(C)OCCCn1c(=NC(=O)c2ccncc2)c(C#N)cc2c(=O)n3ccccc3nc21	11%[38.3 µM]	-8%	i	i	-9%
COCCCN=C1NN=C(c2cc(C)n(-c3ccccc3)c2C)CS1	0%	?	i	i	?
CCOC(=O)/C=C/C(=O)Nc1ccccc1-c1ccccc1NC(=O)/C=C/C(=O)OCC	20%	5.8µM*	i	?	4.6µM*
Cc1ccc(NC2=C(Cl)C(=O)OC2OC(=O)c2ccco2)cc1 (stereo not drawn)	0%[38.3 µM]	?	i	i	21µM*
COc1ccc(C#Cc2ccc3c(=O)c4ccccc4n(C)c3c2)cc1	7%	?	i	i	?
O=C(NC(=S)Nc1ccc(CN2CCOCC2)cc1)c1ccc2c(c1)OCCO2	5%	?	21µM*	18µM*	?

Screening results deposited in PubChem BioAssay by National Center for Advancing Translational Sciences (NCATS).
